Screening results as filed in PubChem BioAssay.
SW480 rerep = DNA re-replication induction in SW480 cells | SW480 DNA re-replication, Hoechst DNA content imaging, 48 h | AID 624297 | 340,000 compounds, 1.8% hits | Potency, µM (titrated, usually from 46.1 µM), inactives show top-dose re-replication activation, hits mostly activators; also: % of control where 0% means no effect; nearly all actives have a fitted effect of over 55% in size
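Treated cells incubate 48 hr (37 C, 5% CO2), are stained 40 min with Hoechst, and nuclear fluorescence is enumerated; a rise in nuclei with high DNA signal marks re-replication.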
MCF10A rereplic = DNA re-replication induction in MCF 10a cells. 350,000 compounds, 2.9% hits. Potency, µM (series often up to 46.1 µM), for inactives: at the top dose activity, positive = re-replication, hits mostly activators. AID 624296. MCF 10A DNA re-replication, Hoechst nuclear intensity, 48 h; also: % of control where 0% means no effect; nearly all actives have a fitted effect of over 50% in size
KB-3-1 cytotox = kills parental KB-3-1 adenocarcinoma cells | KB-3-1 viability, CellTiter-Glo ATP luminescence, 72 h | Potency, µM (highest dose often 46.1 µM), most hits filed as cytotoxic | 400,000 compounds, 1.4% hits | AID 1347075; also: % is scaled to controls: 0 for no effect and ±100 for the full control effect; nearly all actives have a fitted effect of over 60% in size
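72 h, 37 °C compound treatment of KB-3-1 parental cells; CellTiter-Glo added, 10 min, luminescence read. Data corrected against DMSO-only plates and normalized before curve fitting.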
ELG1 repair inh = ELG1-dependent DNA repair inhibition; 330,000 compounds, 2.3% hits; HEK293T ELG1-luciferase reporter, luminescence, 16 h; DNA damage induced by 5-fluorouridine; Potency, µM (series often up to 46.1 µM), for the others: top-dose activity change, negative = inhibition, usual class: inhibitors; AID 504467; also: % is scaled to controls: 0 for no effect and ±100 for the full control effect; nearly all actives have a fitted effect of over 55% in size
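In this reporter screen, reduction of luminescence relative to DMSO vehicle indicated activity. Compounds and 5-fluorouridine were added together to 2,000 cells per well, incubated for 16 hr at 37 °C, then developed with ONE-Glo.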
KB-V1 MDR tox = KB-V1 MDR subline cytotoxicity. KB-V1 MDR cells viability, CellTiter-Glo, 72 h. Potency, µM (titrated, usually from 46.1 µM), usual class: cytotoxic. 400,000 compounds, 3.4% hits; also: % is scaled to controls: 0 for no effect and ±100 for the full control effect; nearly all actives have a fitted effect of over 60% in size
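KB-V1 MDR subline cells in DMEM (phenol-red free, 10% FBS) exposed to compounds in qHTS concentration series for 72 h at 37 degrees C. Viability read by CellTiter-Glo luminescence; concentration-effect curves fitted after normalization and correction.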
* marks the source's active call; other numbers are inactive results; i = inactive; ? = inconclusive; . = no result shown; ! = not confirmed by another sample; [ ] = another dose, or the depositor's remark. This is a sample that favours compounds with a hit; in the whole collection about 8.1% have one here. Calls follow the shape of the dose curve; as a rule, active = well fitted curve in the direction sought with a large enough effect; inconclusive = small, poorly fitted or top-dose-only effect, or another doubt; inactive = no such curve, though single readings can be large; an effect the other way counts as inactive or inconclusive. Potency is read from the fitted curve at half-maximal effect.

SMILES | SW480 rerep | MCF10A rereplic | KB-3-1 cytotox | ELG1 repair inh | KB-V1 MDR tox
CCc1cc(C(=O)NC2CCCc3c2cnn3-c2ccc(F)cc2F)no1 (stereo not drawn) | . | . | 14.6µM* | . | ?
CCCCC[C@@H](C)N1C[C@@H](COCc2ccccc2)Oc2cc(N3CCC[C@@H]3CO)ccc2S1(=O)=O | . | . | ? | . | 16.4µM*
C/C=C(/C(=C/C)c1ccc(O)cc1)c1ccc(O)cc1 | ? | 4.61µM*! | i | -15.3% | ?
Cc1ccc(C(=O)Nc2ncc(Cc3ccc(F)cc3)s2)o1 | -2.1% | ? | 5.8µM* | ? | 9.2µM*
Cc1cccc(-n2ncc3c(NCc4ccco4)ncnc32)c1 | ? | 16.4µM* | ? | ? | i
CCC1=NN(C(=O)Cc2ccc(OC)c(OC)c2)C(O)(C(F)(F)F)C1 (stereo not drawn) | -20.8% | -0.6% | i | -2.4% | 14.6µM*
Cc1ccc2nc(NCC(=O)O)nc(-c3ccccc3)c2c1 | -0.8%[9.22 µM] | 22.4% | i | 6.5% | i
COc1cc(/C=C(\C#N)c2nc3ccccc3o2)ccc1O | 16.9% | 18.4µM* | i | ? | i
O=C(O)Cn1c(SCc2cccc3ccccc23)nc2ccccc21 | -9.9% | -0.3% | i | -0.4% | i
O=c1cc(CCl)nc2sc3ccccc3n12 | ? | ? | ? | 1.1% | i
CC1(C)C(=O)Nc2ccccc2N1C(=O)COC(=O)c1cccs1 | -6.0% | -1.4% | i | -6.4% | i
Cc1cccc(-n2nc(C(=O)c3ccco3)cc(-c3nc4ccccc4[nH]3)c2=N)c1 | 2.0% | -2.4% | i | 13µM* | i
COc1cccc(NC(=O)NCc2ccccc2F)c1 | -5.8% | 7.5% | i | ? | i
O=S(=O)(c1ccc(Cl)nc1)N(Cc1ccccc1)Cc1ccccc1 | -43.7% | ? | i | -6.9% | 18.4µM*
CCC(Oc1ccc(Br)cc1Cl)C(=O)Nc1nnc(C2CC2)s1 (stereo not drawn) | -2.5% | ? | . | -1.0% | .
CC(C)CNC(=O)c1c(N)n(/N=C/c2cccnc2)c2nc3ccccc3nc12 | . | . | . | -3.0% | .
CCc1cccc(C)c1NC(=S)NCc1ccc2[nH]c(C)cc2c1 | 13µM* | -1.2% | i | ? | i
O=C(c1ccccc1)c1ccc(Oc2ccc([N+](=O)[O-])cc2[N+](=O)[O-])cc1 | 3.26µM* | 11.6µM* | ? | . | ?
COc1ccccc1NS(=O)(=O)c1cc(NC(=O)c2ccccc2C)ccc1N1CCOCC1 | -7.7% | 7.6% | i | . | 8.2µM*
O=C(COC(=O)COc1ccccc1)Nc1ncc([N+](=O)[O-])s1 | -3.5% | -3.1% | i | 16.6% | i
CC(C)(C)c1cnnn1-c1ccc(/C=N/Nc2ccc([N+](=O)[O-])cc2)cc1 | 18.4µM* | ? | ? | ? | i
CCCn1ncc(C(=O)N(C)C2CCCN(Cc3ccccc3F)C2)c1C (stereo not drawn) | 2.3% | 3.1% | i | -3.4% | ?
O=C(NC1CC1)c1ccc(NC(=O)C2CCCC2)cc1 | -59.1% | -10.1% | i | . | i
CCc1ccc(N(CC(=O)NC2CCCC2)S(=O)(=O)c2c(C)noc2C)cc1 | -6.3% | 13.4% | i | -0.5% | i
